Test results published in publication PMC5540273 (PLoS ONE, 2017).

Experiments:
Conditions in all cases: concentration: 1 μM, replicates: in singlicate; n = 1
[1] = system: DYRK1B
[2] = system: DYRK2
[3] = system: EGFR
[4] = system: EIF2AK1
[5] = system: EPHA1
[6] = system: EPHA2
[7] = system: EPHA3
[8] = system: EPHA4
[9] = system: EPHA5
[10] = system: EPHA6
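Also: KINOMEscan kinase panel screen.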

Compound	%Inh [1] [%]	%Inh [2] [%]	%Inh [3] [%]	%Inh [4] [%]	%Inh [5] [%]	%Inh [6] [%]	%Inh [7] [%]	%Inh [8] [%]	%Inh [9] [%]	%Inh [10] [%]
COc1cc(Nc2ncc3c(C)nc(-c4cc5ccccc5[nH]4)n3n2)cc(OC)c1OC [GW869516]	81	0	0	0	41	49	7	46	16	0
CC(=O)Nc1nc2cnc(Nc3cc(NC(=O)c4cccc(C5(C#N)CC5)c4Cl)ccc3C)nc2s1	67	8	0	0	70	79	50	59	3	56
CN(C)S(=O)(=O)c1cc(-c2ccc3nccc(-c4cccc(S(N)(=O)=O)c4)c3c2)cnc1N [GSK1669921]	0	44	18	8	10	9	0	20	0	18
Cc1ccc(C(=O)N2CC[C@@H](O)C2)cc1-n1c(C)cc(OCc2ccc(F)cc2F)c(Br)c1=O	0	0	0	0	78	76	42	0	0	0
NCCCC(NC(=O)c1cc(Br)c(-c2ccnc3[nH]ccc23)s1)c1ccccc1.O=C(O)C(F)(F)F.O=C(O)C(F)(F)F (centres unmarked) [GSK1287544]	22	37	4	0	6	0	0	11	5	18
O=C(Nc1ccccc1F)NC1CCN(c2ccnc(Nc3ccc(F)cc3)n2)CC1 [GSK1379800]	12	0	47	0	0	0	0	5	0	5
O=C(Nc1n[nH]c2cc(-c3ccoc3)ccc12)C1CC1 [SB-738481]	23	75	6	0	13	0	0	5	2	9
Cc1occc1-c1ncc(OC[C@@H](N)Cc2c[nH]c3ccccc23)cc1-c1ccc2[nH]nc(C)c2c1.O=C(O)C(F)(F)F [GSK682037]	0	26	94.3	0	0	9	29	0	0	49
c1ccc(-c2n[nH]cc2Nc2ccnc3ccccc23)nc1 [GW694077]	100	90	15	0	0	0	0	4	0	0
CN1CCN(CCCNc2nccc(-c3c(-c4ccc(F)cc4)nn4cc(C(F)(F)F)ccc34)n2)CC1 [GW621581]	0	4	23	0	42	0	0	1	0	8
COC(=O)Nc1nc2ccc(Oc3ccc(NC(=O)Nc4cc(C(F)(F)F)ccc4F)cc3)cc2n1C.Cl [GW692089]	26	0	0	0	36	75	26	65	0	84
COc1cc(Nc2nccc(N3CCC(NC(=O)c4cc5ccccc5s4)C3)n2)cc(OC)c1OC (centres unmarked) [GSK1379760]	33	19	45	0	3	9	0	7	0	5
COc1ccc(-c2coc3ccc(-c4nnc(SCc5ccc(OC)c(C(F)(F)F)c5)o4)cc23)cc1	0	14	0	5	0	2	0	8	18	17
CN(c1ccc(NC(=O)Nc2cc(C(F)(F)F)ccc2F)cc1)c1ccnc(Nc2ccc(S(N)(=O)=O)cc2)n1 [GW809893]	10	14	4	10	97.4	96.1	78	96.9	97.5	98.5
O=C(Nc1n[nH]c2nc(-c3ccc(O)cc3)ccc12)C1CC1 [SB-710363]	65	97.2	0	0	0	0	16	3	0	17
CCn1c(-c2nonc2N)nc2c(C#CC(C)(C)O)ncc(OCCCCN)c21.O=C(O)C(F)(F)F.O=C(O)C(F)(F)F [GSK507274]	0	8	9	27	20	43	38	8	0	20

Compound	%Inh [1] [%]	%Inh [2] [%]	%Inh [3] [%]	%Inh [4] [%]	%Inh [5] [%]	%Inh [6] [%]	%Inh [7] [%]	%Inh [8] [%]	%Inh [9] [%]	%Inh [10] [%]
COc1ccc(Nc2nccc(NCCNC(=O)c3cc4ccccc4s3)n2)cc1 [GSK1379896]	0	5	19	0	0	8	0	0	0	0
CCc1ccc(-c2ccc3c(c2)-c2c(cnn2C)S(=O)(=O)N3C)cc1	3	0	15	0	0	0	0	1	8	0
O=C(Nc1cccc(-c2nn3ccccc3c2-c2ccnc(Nc3cccc(C(F)(F)F)c3)n2)c1)c1c(F)cccc1F [GSK292658]	1	3	98.2	0	5	8	0	5	0	7
O=c1[nH]cc(-c2ccc(N3CCOCC3)cc2)c2sc(-c3cn[nH]c3)cc12 [GSK2276055]	100	89	18	0	0	0	30	0	0	0
Cl.NC(=O)c1cccc(Nc2nccc(Nc3ccc(Oc4c(Cl)cccc4Cl)c(Cl)c3)n2)c1 [GW659009]	0	6	99.5	13	0	0	0	0	0	0
Cl.Cl.NCC(C(=O)Nc1cc(Br)c(-c2ccnc3[nH]ccc23)s1)c1ccccc1 (centres unmarked) [GSK1269851]	33	78	27	0	83	4	48	28	0	32
Cc1cccc(NC(=O)Nc2ccc(Oc3ncnc4ccn(C)c34)cc2)c1	9	0	1	0	0	0	17	0	9	28
CNC(=O)c1ccccc1Nc1nc(Nc2ccc(N3CCOCC3)cc2)ncc1Cl.Cl [GSK1576028]	100	99.1	98.8	0	90.8	53	76	29	0	65
Cl.Cl.NCC(NCc1ccc(-c2ccnc3[nH]ccc23)s1)c1ccccc1 (centres unmarked) [GSK1321565]	25	80	24	0	24	0	0	0	0	0
Cn1cc(-c2ccc3c(c2)CCN3C(=O)Cc2cccc(F)c2)c2c(N)ncnc21 [GSK2603358]	1	4	35	87	16	0	0	7	0	15
Cl.Cl.NCC(NC(=O)c1cc(-c2ccccc2)c(-c2ccnc3[nH]ccc23)s1)c1ccccc1 (centres unmarked) [GSK1321561]	100	25	84	0	26	21	38	2	6	34
COc1cc2c(cc1OCCN1CCNCC1)ncc1c3ccc(C#N)cc3[nH]c21	63	73	26	0	3	3	0	1	2	0
Cc1cccc(Nc2nc(N[C@H]3CCNC3)ncc2C(N)=O)c1.Cl [GSK2197149]	12	32	50	22	0	0	45	8	0	7
COCCOCCOc1cc2ncc3c4ccc(C#N)cc4[nH]c3c2cc1OC	72	70	12	0	15	33	0	23	11	25
C[C@@H](Oc1cc(-n2cnc3cc(-c4ccnc(NCCS(C)(=O)=O)c4)ccc32)sc1C(N)=O)c1ccccc1Cl [GSK907232]	0	15	35	1	9	16	0	10	0	23
COc1ccc(Nc2nccc(N3CCC(NC(=O)Nc4cccc(OC)c4)C3)n2)cc1 (centres unmarked) [GSK1379742]	0	0	20	0	10	0	0	1	0	8
